Results on 55 compounds are retold here after ChEMBL document CHEMBL4513216, “Probing the Open Global Health Chemical Diversity Library for Multistage-Active Starting Points for Next-Generation Antimalarials” (ACS Infect Dis, 2020).

Hit rate of the full screen: of about 69,000 compounds, about 8,600 (12%) showed an effect of 50% or more. Only a selection was taken, and strong results are over-represented in it overall.

This test concerns Plasmodium berghei. Put plainly: Screen against P. berghei liver stage (PbLuc), transformed with Luciferase, at 10uM. To be noted: tested at 10 uM. In kind it is functional, HepG2.
Consider `Cc1cc(C)c2nc(C)cc(C(=O)NC(C)c3nnn[nH]3)c2c1` (stereo not given), for which the INHIBITION is listed as 45.1%.
For `CCS(=O)(=O)N1C[C@@H](O)[C@H](N(C)Cc2ccc(F)cc2)C1` the value was 11.94%; for `COCc1ccc(C(=O)N(CCC#N)Cc2ccccn2)cc1`, 44%; for `Cc1cn2c(n1)C(CNCc1ccc(C)s1)CCC2` (stereo not given), 51.1%.
For `COc1cccc(CN2CCC3(CCN(c4ncc(C)cn4)CC3)C2)c1` the value was 31.9%; for `Cc1cc(C(=O)Nc2ccc3c(ccn3CCN3CCOCC3)c2)on1`, 12.8%.
For `CCn1nc(CC(C)C)cc1C(=O)N1CC(c2ccncc2)C1` the value was 57.4%; for `Cc1noc(C)c1CN1CC[C@H]2OCC[C@@H](C(=O)NCC3CC3)[C@H]2C1`, 54.7%; for `c1cncc(CN2CCCn3nnc(CN4CCCCC4)c3C2)c1`, 16.8%.
With `Cc1ccc(S(=O)(=O)N2CC[C@@H](O)C2)c(F)c1`, the INHIBITION is 2.25%.
Take `CC[C@@H](CO)Nc1nccc(-c2cnc3sc(C)cn3c2=O)n1`: the INHIBITION amounted to 11.5%.
For `CC(=O)Nn1ccc2c(nnc3c(-c4ccccc4)cnn32)c1=O` the value was 58.5%; for `Cc1cc(-c2c[nH]nc2C2CCCCN2C(=O)c2ccccc2)on1` (stereo not given), 23%.
For `c1cnc(N2CCOC3(CCN(CC4CCCCC4)CC3)C2)nc1` the value was 34.7%; for `Cc1cccc(CN2C[C@@H]3COC[C@]3(COc3ccc(C#N)cn3)C2)n1`, 6.8%; for `CC(C)C(NC(=O)NCCNc1cnccn1)c1cccs1` (stereo not given), 36.1%.
For `O=C(NCCc1ccccn1)N1CCSC2(CCCCC2)C1` the value was 3.17%.
Regarding `Cc1nnsc1C(=O)NCc1cccnc1N1CCc2ccccc2C1`, the INHIBITION is recorded as 5.8%.
For `CCCc1nc(CNCC2CCCN2c2cccnn2)cs1` (stereo not given) the value was 48.2%; for `CN1CCN(C(=O)C2CCN(c3cccnn3)C2)CC1` (stereo not given), -18.9%.
For the compound `CC(C)CCC(=O)NC(C#N)CC(C)C` (stereo not given), the INHIBITION is on record as 9.91%.
For `CN(CC(N)=O)Cc1csc(-c2ccc(F)cc2)n1` the value was -0.991%; for `O=C(c1cccn1Cc1cccs1)N1CCSCC1`, 9.64%; for `O=C(CN1CCCC(Cn2cncn2)C1)NCCC1=CCCCC1` (stereo not given), 37.9%.
`FC(F)(F)COc1cccc(-c2nc3c([nH]2)CCNC3)c1`: the INHIBITION was found to be 36.6%.
With `O=C(CN1CCCCC1=O)N1CCC2(CC1)[C@H](O)C[C@@H]2O`, the INHIBITION is recorded as 44%.
For `CC(=O)N1[C@H](CN(C)C)C[C@@H]2CN(c3ncc(F)cn3)CC[C@@H]21` the value was -0.804%; for `Cn1cncc1CN1CCCC1c1cncc(Oc2ccc(F)cc2)n1` (stereo not given), 67.7%; for `CN(C)C(=O)CNC(=O)Nc1cccc(Cl)c1SC(F)F`, 23.2%.
On to `Cc1cc(CNC(=O)Nc2cccc(COCCOC(C)C)c2)no1`, for which the INHIBITION is on record as 29.5%.
For `Cc1ccc(CN(C)C(=O)C(C)n2ccnc2C(C)C)o1` (stereo not given) the value was 33%; for `Cc1c(CNC2CCN(c3ccccc3OC(F)F)C2)cnn1C` (stereo not given), 5.64%; for `CCN(CC)c1ncc2c(c1C(=O)O)CCN(C1CCOC1)C2` (stereo not given), 15.7%.
For `CCc1cnc(CCNC(=O)N2CCCC(c3ncc[nH]3)C2)s1` (stereo not given) the value was 52.6%; for `COc1cc(COCC2CCN(Cc3cccnc3)CC2)cc(OC)c1`, 5.11%.
Turning to `Cc1cccc(CN2CCOC3(CCCN(CC(=O)N(C)C)C3)C2)n1` (stereo not given), the INHIBITION stood at 59.3%.
In the case of `Cc1nccc(N[C@H]2CN(C(=O)CCN3CCCC3=O)C[C@@H]2C(C)C)n1`, the INHIBITION is listed as 55%.
For `NCC1CCCN(c2nc(-c3ccccc3)nc3c2CCNCC3)C1` (stereo not given) the value was 19.5%.
For `CN(Cc1nc(Cc2cccc(C(F)(F)F)c2)no1)C1CCCCC1`, the INHIBITION was 43.9%.
For `c1cncc(NCCNC2CSCCSC2)c1` the value was 57.5%; for `CN(CCCNC(=O)C1CCCN(C(N)=O)C1)S(C)(=O)=O` (stereo not given), 19.8%.
For `Cc1ccc(NC(=O)CNc2ccccc2C(N)=O)c(C)c1` the value was 39.1%; for `c1cc(-c2nc(C3CCN(Cc4ccsc4)CC3)no2)ccn1`, 50.8%.
For `O=C(C1CCOCC1)N1CCc2ncc(CN3CCOCC3)n2CC1` the value was -3.88%.
With `Cn1ccnc1-c1cn(CCCc2csc(N)n2)nn1`, the INHIBITION worked out at 17.5%.
For `CSCc1ccc(CNCCN2CCOCC2)o1` the value was 15.6%; for `CCc1nccn1C1CCCN(C(=O)c2csc(NC(C)=O)n2)C1` (stereo not given), 20.1%.
For `O=C(NCCC1CCN(CC(F)(F)F)CC1)C1CCCOC1` (stereo not given) the value was -10.3%; for `Cc1nc(CN(C)C2CCCN(c3cccnn3)C2)no1` (stereo not given), -31.9%; for `CC1(C)[C@H](Cc2cc(CO)on2)C[C@@H]1NCc1ccc(CO)o1`, 58.5%.
For `O=c1[nH]c2c(c(=O)n1C1CCCCC1)CCC2Nc1ccccc1` (stereo not given) the value was -22.9%; for `CCC(C)c1csc(NC(=O)c2sc(-c3nnc[nH]3)nc2C)n1` (stereo not given), 37.8%; for `CCC(O)(CNCc1ncc[nH]1)c1ccc(Br)cc1` (stereo not given), 15.5%.
Turning to `Cc1nccc(CNC(=O)CCc2c(C)nc3cc(O)nn3c2C)n1`, the INHIBITION worked out at -9.19%.
For `CSCC(=O)N(C)Cc1ccccc1` the value was 47.4%.
